Results as given in publication PMC4552634, “A New Set of Chemical Starting Points with Plasmodium falciparum Transmission-Blocking Potential for Antimalarial Drug Discovery” (PLoS ONE, 2015).
Hit rate of the full screen: of about 13,000 compounds, about 3,200 (25%) showed an effect of 50% or more. The list shows a part of the results.

System: P. falciparum stage V gametocytes
Set-up: BacTiter-Glo ATP luminescence viability of purified stage V gametocytes in 384-well plates, per cent inhibition versus DMSO
Conditions: 48 h, 5 µM; inhibitor

Compound	% Inhibition [%]
O=C(Nc1ccc(Cl)c(Cl)c1)N(Cc1ccccc1Br)C1CCNCC1 [TCMDC-141401]	32.46
CCCCCCCc1c(C)[nH]c2cc(OC)ccc2c1=O [TCMDC-137173]	75.71
CCCC1N=C(N)N=C(N)N1c1ccc(Cl)cc1 (stereo not shown) [TCMDC-131296]	-9.139
Fc1ccc2[nH]c(-c3cccc(-c4cccc(CNCC5CCCO5)c4)c3)nc2c1.O=C(O)C(F)(F)F (stereo not shown) [TCMDC-133091]	-32.27
Cc1ccc(NC(=O)c2ccc(CN3CCCN(CC4CCCCC4)CC3)cc2)cc1C [TCMDC-136425]	-18.57
O=C(Nc1cccc(CN2CCCN(Cc3ccc(O)cc3)CC2)c1)c1ccc(-c2ccccc2)cc1 [TCMDC-141850]	69.39
O=C(/C=C/c1ccc(Cl)c(Cl)c1)NCCCCCN1CCCC(CNC(=O)Nc2ccc(C(F)(F)F)cc2)C1 (stereo not shown) [TCMDC-139521]	91.99
COc1ccc(N2CCN(c3nc(N)c4cc(OC)c(OC)cc4n3)CC2C)cc1 (stereo not drawn) [TCMDC-131887]	-85.18
NCCCCNc1cc(-c2ccnc(Nc3cccc(Cl)c3)n2)ccn1 [TCMDC-134683]	70.36
N=C(N)NCCCN(Cc1ccccc1)c1ccc(Cl)cc1 [TCMDC-131839]	47.9
Cc1ccc(NC(=O)c2ccc(N3CCN(c4ccncc4)CC3)cn2)cc1F [TCMDC-135156]	103.4
Nc1nc(N)c2c(ccc3c2ccn3C2C=CCCC2)n1 (stereo not shown) [TCMDC-137861]	26.32
CCCN(CC1CC1)c1ncc(-c2ccccc2CNCc2ccccc2O)cn1 [TCMDC-132574]	-10.65
CN(C)CCCn1cc(C(=O)OC2CC3CCC(C2)N3C)c2cc(-c3ccccc3)ccc21 (stereo not shown) [TCMDC-139094]	100.6
CN(c1ccc(NC(=O)c2cccc(F)c2)cc1)C1CCCN(Cc2cccc(O)c2)C1 (stereo not drawn) [TCMDC-134957]	-38.33
COc1ccc(N2CCN(CCCCNC(=O)c3ccc(NC(=O)c4cc(Cl)cc(Cl)c4)cc3)CC2)c(OC)c1 [TCMDC-138158]	-3.672
CC(=O)c1ccc(-c2ccc(C(=O)NCCCCN3CCC(c4ccc5c(c4O)CCCC5)CC3)cc2)cc1 [TCMDC-138653]	60.63
COc1ccc(CNCc2cccc(-c3ccc(-c4nc5ccccc5[nH]4)cc3)c2)cc1.O=C(O)C(F)(F)F [TCMDC-132718]	76.66
COc1cccc(O)c1CN1CCC2(CCCN(Cc3ccc(F)cc3)C2)C1 (stereo not drawn) [TCMDC-124635]	-20.8
COc1ccc2nc3cc(Cl)ccc3c(NCCN(C)C)c2c1 [TCMDC-139093]	54.53
Clc1ccc(-c2cnc3ccc(NCCc4cccnc4)nn23)cc1 [TCMDC-136680]	-25.41
CCCCN(CCCC)CCCCNc1c2ccccc2nc2ccccc12 [TCMDC-137461]	102
Cc1ccc(Nc2nc3cc(Nc4ccnc(Nc5cccc(CS(C)(=O)=O)c5)n4)ccc3o2)cc1 [TCMDC-141957]	-56.36

Compound	% Inhibition [%]
CCCC1N=C(N)N=C(N)N1c1ccc(OC)cc1 (stereo not shown) [TCMDC-131295]	-30.41
COc1ccc(CCNC(=O)c2cc3c(=O)n4cccc(C)c4nc3n(C)c2=N)cc1 [TCMDC-125129]	30.65
COc1ccc(OC)c(NC(=O)C2c3ccccc3C(=O)N(CC(C)C)C2c2cccs2)c1 (stereo not shown) [TCMDC-124759]	26.61
Cc1cc(NC(=O)c2ccco2)ccc1OC1CCN(Cc2ccccc2)CC1 [TCMDC-133965]	12.37
COc1cc(Cc2cnc(NCCN3CCNCC3)nc2N)ccc1OCc1ccc(C(F)(F)F)cc1 [TCMDC-138704]	48.16
COc1ccc(NC(=O)c2cc(NC(=O)C3(N)CC3)c(=O)n(Cc3ccc(C(N)=O)cc3)c2)cc1 [TCMDC-136554]	19.66
COc1ccc(CN2CCN(CCOC(c3ccccc3)c3ccc(Cl)cc3)CC2)c(O)c1 (stereo not shown) [TCMDC-135692]	28.74
N#Cc1cccc(C(=O)Nc2cccc(-c3ccc(CN4CCC(O)CC4)cc3)c2)c1 [TCMDC-132652]	-17.85
O=C(NCC1CCN(Cc2ccc3c(c2)OCCO3)C1)c1cc(-c2ccccc2F)cs1.O=C(O)C(F)(F)F (stereo not shown) [TCMDC-134459]	14.42
CS(=O)(=O)c1ccc2c(c1)CCN(CCC1CCC(NC(=O)c3cc4cccc(Br)c4[nH]3)CC1)CC2 (stereo not shown) [TCMDC-141425]	-26.4
CCc1sc(CN(CCCNc2cc(=O)c3ccccc3[nH]2)Cc2sc(CC)c(Br)c2-c2ccsc2)c(-c2ccsc2)c1Br [TCMDC-140753]	49.24
COc1ccc2nccc([C@@H](O)CN3CCC(NCc4ccc5cccc(O)c5n4)CC3)c2c1 [TCMDC-140715]	-19.01
O=C(Nc1ccc(Cl)c(Cl)c1)N1CCC(CN2CCC(c3c[nH]c4ccccc34)CC2)CC1 [TCMDC-140195]	-22.77
CC(C)(C)CNc1noc(-c2sccc2Br)n1 [TCMDC-134187]	-20.57
O=C(/C=N/O)Nc1ccccc1[N+](=O)[O-] [TCMDC-123981]	-3.715
Cc1cc(NC2CCCC2)nc(Nc2ccc(F)cc2)n1 [TCMDC-133472]	46.74
Nc1nc(N)c2c(n1)CCc1cc(Br)ccc1-2 [TCMDC-125525]	4.608
COc1cc2nc(N3CCC(CNC(=O)c4ccc(-c5ccc(C(=O)N(C)C)cc5C)cc4)CC3)nc(N3CCN(C)CC3)c2cc1OC [TCMDC-138724]	15.4
CC(C)CCCC(C)(C)NC[C@@H](O)[C@H](Cc1ccccc1)NC(=O)c1cc(NC(C)C)cc(N2CCCCS2(=O)=O)c1 [TCMDC-135206]	89.31
N#Cc1cncc(-c2nc3c(N4CCC(Cc5ccccc5)CC4)cccc3n2C2CCNC2)c1 (stereo not drawn) [TCMDC-133545]	7.232
O=S(=O)(NCCN1CCCC1)c1ccc(-c2ccc(CN3Cc4ccccc4C3)cc2)s1 [TCMDC-132286]	9.199
CCCCOP(=O)(COc1ccc(CCN(CC(O)COc2cccc3[nH]c4ccccc4c23)CC(O)COc2cccc3[nH]c4ccccc4c23)cc1)C1CCCCC1 (stereo not shown) [TCMDC-139016]	44.85
COC(=O)c1cccc(CNCc2cccc(-c3cccc(-c4nc5cccc(C)c5[nH]4)c3)c2)c1.O=C(O)C(F)(F)F [TCMDC-132946]	7.725
